# Experimental data published in PubChem BioAssay (NCI).
# This is part of a sample that, as a whole, favours compounds with a hit. Of some 83,000 tested, about 20% had one in any assay.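 Negative percent growth values reflect cell death: -40 means 40% of the cells present at the start died, and -100 means all died.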 A number with no mark means an inactive call. Active and inactive are the calls of the source. Rule for the calls: active = growth percent below 10; inactive = the rest.
# Assays:
# Assay in all cases: NCI-60 one-dose screen, 48 h (100 = growth as untreated, 0 = no growth, -100 = all killed)
# Settings in all cases: 10 µM unless noted
# T-47D breast = tested on: T-47D breast
# BT-549 breast = tested on: BT-549 breast
# MDA-MB-435 melanoma = tested on: MDA-MB-435 melanoma
# SW-620 colon = tested on: SW-620 colon
# MCF7 breast = tested on: MCF7 breast
# HCT-116 colon = tested on: HCT-116 colon
# HCC-2998 colon = tested on: HCC-2998 colon
# KM12 colon = tested on: KM12 colon
Compound,growth (T-47D breast),growth (BT-549 breast),growth (MDA-MB-435 melanoma),growth (SW-620 colon),growth (MCF7 breast),growth (HCT-116 colon),growth (HCC-2998 colon),growth (KM12 colon)
CCOC(=O)C1=NN(c2ccccc2)C(=O)/C1=C\N1C(=O)/C(=C/c2cccc(O)c2)SC1=S,93%,97%,109%,97.6%,91.8%,88.8%,99.8%,100%
CCCCCCCCc1cc(Cl)c(O)c(Cl)c1,101%,116%,102%,117%,118%,103%,112%,101%
CC1=CC(=O)C=CC1(C)C(Cl)(Cl)Cl (configuration not stated),89.8%,103%,105%,96.7%,92.6%,89.9%,98.6%,108%
C1=C(c2ccccc2)c2ccccc2C1,92.7%,99.1%,93.1%,97.8%,109%,95.8%,91%,96.3%
N#CC1c2ccccc2C=CN1C(=O)CCCl (configuration not stated),52.4%,92.1%,94%,55.8%,24.8%,84.1%,110%,86.4%
CCC(=O)c1cc([N+](=O)[O-])c(Br)s1,-46.2% (active),108%,96.9%,35.4%,62.6%,1.06% (active),92.7%,93.8%
COc1cccc2c1C(=O)c1c(O)c3c(c(O)c1C2=O)C[C@@](O)(C(=O)CO)C[C@@H]3OC1CC(OC(C)=O)C(OC(C)=O)C(C)O1 (some centres not stated),-27.3% (active),-39.7% (active),7.04% (active),3.7% (active),4.45% (active),-80% (active),-72% (active),-39% (active)
O=C1C=CC(=O)N1c1ccc(O)cc1,83.3%,103%,107%,95.6%,102%,106%,105%,109%
Cc1cc(C(N)=O)cc(C)c1C(=O)OCCCl,95.8%,111%,98%,103%,101%,97%,95.8%,93.6%
CN=C(N)N/N=C(\C)c1ccc2c(c1)Cc1ccccc1-2,-65.4% (active),-6.1% (active),-73.1% (active),-88.9% (active),-99.3% (active),-100% (active),-98.5% (active),-79% (active)
COC(=O)c1cc([N+](=O)[O-])cc([N+](=O)[O-])c1Cl,-28.3% (active),117%,81.7%,31.7%,45.1%,-42.8% (active),106%,105%
COC1=CC(=O)c2c(O)c3c(c(O)c2C1=O)CC(C)(O)OC3 (configuration not stated),0.836% (active),28.1%,-95% (active),16.6%,-27.1% (active),-27.6% (active),-20.5% (active),9.83% (active)
O=C(Nc1cccc(C(F)(F)F)c1)Oc1ccc(Cl)c2cccnc12,22%,37.5%,28%,12.8%,61.1%,0.974% (active),92.7%,25.4%
Cc1nc([N+](=O)[O-])c(Sc2nncc(-c3ccccc3)n2)n1C,15.3%,66.6%,76.3%,77.1%,43.8%,53.2%,98.3%,104%
CCOC(=O)c1cc(CC)sc1NC(=O)CC(C)=O,34.8%,27.3%,68.8%,49.7%,15.9%,26.5%,69.4%,47.1%
O=C(NNc1ccccc1)OCc1ccccc1,69%,83.1%,34.1%,54.3%,104%,66%,75.4%,19.8%
N#CC(=C1SCS1)[N+](=O)[O-],29.1%,-6.56% (active),16.4%,19.3%,16.7%,35.8%,27%,14.2%
CC1(C)OC2C(COC(c3ccccc3)(c3ccccc3)c3ccccc3)OC(c3c[nH]c4c(N)ncnc34)C2O1 (configuration not stated),43.2%,77.5%,62.4%,63.9%,35%,46.7%,85.7%,50.3%
CCCCCCN(CCCCCC)CCCNc1nccc2ccccc12,-13.6% (active),39.7%,0.549% (active),6.78% (active),-28% (active),8.24% (active),-59.4% (active),9.96% (active)
C[n+]1ccccc1C[n+]1ccccc1,105%,108%,115%,118%,92.3%,107%,110%,103%
OC(CSc1ccccc1)CN1CCN(c2ccc(Cl)cc2)CC1 (configuration not stated),95.9%,102%,105%,105%,98%,90.2%,95.3%,110%
O=C1C=CC(=O)c2c(O)c(CO)c(CO)c(O)c21,96.3%,97%,83.5%,109%,96.9%,74.7%,108%,115%
CN1CCC(CN2c3ccccc3Sc3ccccc32)C1 (configuration not stated),93.6%,89.4%,88.5%,93.7%,97.7%,77.6%,41.4%,97.2%
S=C1SCN(Cc2cccs2)CN1Cc1cccs1,56.5%,98.5%,93.3%,82.4%,43.9%,99.4%,116%,91.2%
